Compounds without any hit were thinned out: in the full panel of roughly 83,000, 20% have a hit.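 In brief: 96-well plates, 48 h treatment, single concentration, percent growth endpoint.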 Unmarked numbers belong to inactive results. Activity calls are given as the source filed them. The calls were made as follows: active = growth percent below 10; inactive = the rest.
Assays:
Test in all cases: NCI-60 one-dose screen, 48 h (100 = growth as untreated, 0 = no growth, -100 = all killed)
Conditions in all cases: 10 µM
[1] = test system: SK-MEL-2 melanoma
[2] = test system: EKVX NSCLC
[3] = test system: SN12C renal
[4] = test system: UO-31 renal
[5] = test system: TK-10 renal
[6] = test system: ACHN renal
[7] = test system: CAKI-1 renal
[8] = test system: A498 renal
[9] = test system: CCRF-CEM leukemia
[10] = test system: MOLT-4 leukemia

Structure (SMILES)	growth [1]	growth [2]	growth [3]	growth [4]	growth [5]	growth [6]	growth [7]	growth [8]	growth [9]	growth [10]
COc1cc(/C=C/c2cc(/C=C/c3ccc(O)c(OC)c3)[nH]c(=O)n2)ccc1O	81.1%	71.6%	62.3%	54.2%	103%	89.4%	88.6%	62.8%	16.7%	36.3%
COc1ccc(C(=O)N2C=Cc3ccccc3C2C#N)cc1 (stereo not given)	101%	99.4%	89.3%	73.9%	100%	96.4%	87.3%	91.1%	92.7%	83.4%
COc1cc(CNC(=O)C2CSC3(C)c4ccccc4C(=O)N23)cc(OC)c1OC (stereo not given)	89.3%	108%	91.6%	90.3%	102%	97.4%	89.8%	90.5%	90.7%	81.2%
COc1ccc2c(c1)C(=O)/C(=C/c1cccc(OCC(=O)c3ccc([N+](=O)[O-])cc3)c1)CO2	-47.3% (active)	75.6%	65.6%	-68% (active)	3.16% (active)	51.8%	16.3%	79.5%	-11.8% (active)	-38% (active)
COc1ccc(C(=O)COc2cccc(/C=C3\Cc4ccccc4C3=O)c2)cc1	51.8%	87.8%	92.7%	12.1%	111%	95.8%	76.4%	94.7%	80.8%	85.8%
COc1ccc(C(=O)N/N=C/c2cc(C(F)(F)F)ccc2Cl)cc1	104%	75.7%	93.6%	88.9%	107%	108%	89.2%	67%	103%	92.5%
Nc1ccc(CC[C@H]2CCC/C=C/[C@@H]3C[C@H](O)C[C@H]3[C@H](O)/C=C/C(=O)O2)cc1	-25.9% (active)	8.9% (active)	7.47% (active)	2.24% (active)	-53.8% (active)	10%	7.49% (active)	-32.4% (active)	-3.7% (active)	-18.8% (active)
COc1cccc(-c2nc3sccn3c2-c2cccc(S(C)(=O)=O)c2)c1	115%	78.4%	99.1%	73.1%	102%	96.2%	82.2%	106%	98.2%	104%
COc1ccc(Cl)cc1Nc1nc(C(F)(F)F)ccc1C(=O)N/N=C/c1cc(OC)c(OC)c(OC)c1	9.11% (active)	32.6%	25.1%	15.4%	20.2%	16%	27.6%	26.8%	9.22% (active)	9.62% (active)
COc1cc2c(cc1OC)C(C(CCCCCC(CCC(C)C)C1NCCc3cc(OC)c(OC)cc31)CCC(C)C)NCC2 (stereo not given)	-91.9% (active)	-74.4% (active)	-85.5% (active)	-96.3% (active)	-97.2% (active)	-100% (active)	-84.7% (active)	-59.6% (active)	-74.3% (active)	2.91% (active)
CCN(CC)CCCC(Nc1c2ccc(Cl)cc2nc2ccc(OC)cc12)c1ccc(F)cc1 (stereo not given)	116%	40.2%	25.7%	-43.3% (active)	-59.6% (active)	-58.9% (active)	87.6%	59.5%	-18.5% (active)	2.74% (active)
CCN(CC)c1ccc(/C=C2\SC(=O)C(Nc3nnc(-c4cccnc4SCc4ccccc4)o3)C2=O)cc1 (stereo not given)	33.8%	55.8%	61.4%	53.7%	44.3%	51.2%	41.2%	9.41% (active)	50.6%	61.9%
NS(=O)(=O)Oc1ccc(NC(=O)C2CCCCCC2)cc1	106%	85.1%	99.1%	82.1%	105%	97.3%	87.4%	122%	89.4%	104%
CCN1C(=O)CC(SC2CC(=O)N(CC)C2=O)C1=O (stereo not given)	93.6%	95.9%	98.6%	80.2%	89.4%	106%	95.1%	74.9%	94.1%	72%
Oc1ccc(/C=N/N=C2c3ccccc3-c3ccccc32)c(O)c1	80.9%	78.4%	56.1%	56.1%	108%	70.1%	66.8%	95.6%	60.4%	77.9%
CC1(C)N=C(N)N=C(N)N1c1cccc(C#N)c1	79.1%	67%	94.3%	77.9%	62.4%	37.1%	95.2%	69.8%	35.7%	31.2%
COc1ccc(/C(C#N)=C/c2ccccc2OC)cc1	15.9%	64.6%	47.3%	52.2%	53%	44.1%	39%	25.6%	16.2%	21.3%
O=C(Nc1ccc(NS(=O)(=O)c2ccc(F)cc2)cc1)C12CC3CC(CC(C3)C1)C2	107%	74.4%	92.6%	75.1%	96.7%	102%	86%	90.8%	84.2%	77.7%
COc1cc(/C=C/c2cc(/C=C/c3ccc(O)c(OC)c3)nc(N)n2)ccc1O	-21% (active)	22.2%	22.1%	3.16% (active)	21.4%	13.5%	19.2%	-56.9% (active)	1.68% (active)	4.17% (active)
CC(C1=C(CN(C(=O)Cc2cn(-c3ccccc3)nc2-c2ccc(Cl)cc2)C(C)C)Cc2ccccc21)c1ccccn1 (stereo not given)	53%	41%	77%	27.4%	70.3%	60.4%	40.9%	50.6%	53.3%	29.3%

From PubChem BioAssay (NCI)
